Reference: the supplement of paper PMC9492666

Test system: MDA-MB-231
Test: relative cell viability, compound + erastin, vs DMSO (fraction of DMSO control); higher = less growth inhibition
Conditions: 72 h
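Note: viability read by CCK-8 kit in 96-well plates, part of a combination screen pairing lipid-metabolism-targeting compounds with erastin.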

| Compound | relative cell viability |
| --- | --- |
| O=S(=O)(O)c1ccc2cc(N=Nc3cc(S(=O)(=O)O)c4cccnc4c3O)ccc2c1 + CCOc1ccccc1-n1c(C(C)N2CCN(C(=O)COc3ccc(Cl)cc3)CC2)nc2ccccc2c1=O [erastin] | 0.595 |
| COc1ccc(-n2c(SCCCN3C(=O)c4cccc5cccc(c45)C3=O)nnc2-c2ccncc2)cc1 + CCOc1ccccc1-n1c(C(C)N2CCN(C(=O)COc3ccc(Cl)cc3)CC2)nc2ccccc2c1=O [erastin] | 0.658 |
| CC(c1cc2ccccc2s1)N(O)C(N)=O (configuration not stated) [Zileuton] + CCOc1ccccc1-n1c(C(C)N2CCN(C(=O)COc3ccc(Cl)cc3)CC2)nc2ccccc2c1=O [erastin] | 0.595 |
| CC(C)(Oc1ccc(C2CC2(Cl)Cl)cc1)C(=O)O (configuration not stated) [Ciprofibrate] + CCOc1ccccc1-n1c(C(C)N2CCN(C(=O)COc3ccc(Cl)cc3)CC2)nc2ccccc2c1=O [erastin] | 0.628 |
| CCC(=O)O[C@]1(C(=O)SCF)[C@H](C)C[C@H]2[C@@H]3C[C@H](F)C4=CC(=O)C=C[C@]4(C)[C@@]3(F)[C@@H](O)C[C@@]21C [Fluticasone propionate] + CCOc1ccccc1-n1c(C(C)N2CCN(C(=O)COc3ccc(Cl)cc3)CC2)nc2ccccc2c1=O [erastin] | 0.545 |
| COc1ccc2[nH]cc(CCNC(C)=O)c2c1 [Melatonine] + CCOc1ccccc1-n1c(C(C)N2CCN(C(=O)COc3ccc(Cl)cc3)CC2)nc2ccccc2c1=O [erastin] | 0.693 |
| CCCc1c(-c2ccccc2)[nH]n(-c2ccccn2)c1=O [APX-115 free base] + CCOc1ccccc1-n1c(C(C)N2CCN(C(=O)COc3ccc(Cl)cc3)CC2)nc2ccccc2c1=O [erastin] | 0.625 |
